Measurements reported in PubChem BioAssay (NCI).
Compounds without any hit were thinned out: in the full panel of roughly 83,000, 20% have a hit.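 Cells were grown in 96-well plates and exposed to the test compound at a single concentration for 48 hours; results are reported as percent growth, with values below 10 considered active.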 The source made the active and inactive calls.

Assays:
Assay in all cases: NCI-60 one-dose screen, 48 h (100 = growth as untreated, 0 = no growth, -100 = all killed)
Settings in all cases: 10 µM unless noted
T-47D breast = test system: T-47D breast
BT-549 breast = test system: BT-549 breast
MDA-MB-435 melanoma = test system: MDA-MB-435 melanoma
SW-620 colon = test system: SW-620 colon
MCF7 breast = test system: MCF7 breast
HCT-116 colon = test system: HCT-116 colon
HCC-2998 colon = test system: HCC-2998 colon
KM12 colon = test system: KM12 colon

Measured: growth

CCc1ccc(C(c2ccc(CC)cc2)C(Cl)(Cl)CCl)cc1
inactive: T-47D breast 77.6% | BT-549 breast 116% | MDA-MB-435 melanoma 102% | SW-620 colon 86.8% | MCF7 breast 106% | HCT-116 colon 76.3% | HCC-2998 colon 90.1% | KM12 colon 103%

COC(=O)[C@@H]1CC[C@]2(C)[C@H](CC[C@@H]3O[C@@]32C)[C@@]1(C)CC(=O)c1ccoc1
inactive: T-47D breast 105% | BT-549 breast 105% | MDA-MB-435 melanoma 104% | SW-620 colon 88.3% | MCF7 breast 93% | HCT-116 colon 98.4% | HCC-2998 colon 93.1% | KM12 colon 108%

S=c1[nH]nc(CSc2ncnc3c2c(-c2ccccc2)cn3-c2ccc(Cl)cc2)o1
inactive: T-47D breast 90.6% | BT-549 breast 107% | MDA-MB-435 melanoma 104% | SW-620 colon 95.2% | MCF7 breast 93.7% | HCT-116 colon 93.8% | HCC-2998 colon 104% | KM12 colon 98.7%

Nc1nc2c(c3ncccc13)C(c1cccc(Br)c1)Cc1ncccc1-2 (stereo not drawn)
active: MDA-MB-435 melanoma 1.43%
inactive: T-47D breast 29.3% | BT-549 breast 24.8% | SW-620 colon 29.1% | MCF7 breast 16.5% | HCT-116 colon 11.5% | HCC-2998 colon 25.4% | KM12 colon 18.4%

COc1ccc(S(=O)(=O)NCCCNc2nccc(-c3c(-c4cccc(N)c4)nc4sccn34)n2)cc1
inactive: T-47D breast 63% | BT-549 breast 102% | MDA-MB-435 melanoma 70.2% | SW-620 colon 138% | MCF7 breast 69.3% | HCT-116 colon 99.2% | HCC-2998 colon 144% | KM12 colon 39.4%

COc1ccc(S(=O)(=O)NCCNc2nccc(-c3c(-c4cccc(N)c4)nc4sccn34)n2)cc1
inactive: T-47D breast 75.9% | BT-549 breast 82.8% | MDA-MB-435 melanoma 103% | SW-620 colon 113% | MCF7 breast 90.8% | HCT-116 colon 98% | HCC-2998 colon 122% | KM12 colon 64.6%

CC[C@]12C=CCN3CC[C@@]4(c5ccc(OC)cc5N(C)[C@H]4[C@@](O)(C(=O)OC)[C@@H]1OC(=O)CCC(=O)N[C@@H](Cc1c[nH]c4ccccc14)C(=O)OC)[C@@H]32
inactive: T-47D breast 67.8% | BT-549 breast 115% | MDA-MB-435 melanoma 95.3% | SW-620 colon 96.4% | MCF7 breast 90% | HCT-116 colon 100% | HCC-2998 colon 70.6% | KM12 colon 106%

NC1=CC(=O)C(=O)c2ccccc21
active: MDA-MB-435 melanoma -72.4%
inactive: T-47D breast 56.4% | BT-549 breast 90.4% | SW-620 colon 98.9% | MCF7 breast 86% | HCT-116 colon 63.4% | HCC-2998 colon 95% | KM12 colon 95.7%

CN1/C(=C\C=C\C2=[N+](C)c3ccccc3C2(C)C)C(C)(C)c2ccccc21
active: T-47D breast -9.24% | BT-549 breast -17.7% | MDA-MB-435 melanoma -48.9% | SW-620 colon 8.18% | MCF7 breast -2.53% | HCT-116 colon 0.854% | HCC-2998 colon -60.8% | KM12 colon -64.9%

NCc1cn2cc(Cl)sc2n1
inactive: T-47D breast 111% | BT-549 breast 111% | MDA-MB-435 melanoma 113% | SW-620 colon 106% | MCF7 breast 95% | HCT-116 colon 107% | HCC-2998 colon 102% | KM12 colon 106%

CC1(C)CC(C(=O)OCCCCCCCCCCC[P+](c2ccccc2)(c2ccccc2)c2ccccc2)C(C)(C)N1O (stereo not drawn)
active: T-47D breast -54.3% | BT-549 breast -42.1% | MDA-MB-435 melanoma -70.3% | SW-620 colon -81% | MCF7 breast -80.6% | HCT-116 colon -8.91% | HCC-2998 colon -84.9% | KM12 colon -94.6%

CN(C)C(=O)c1cc2cnc(Nc3ccc(-c4csc5c(=O)cc(N6CCNCC6)oc45)cc3)nc2n1C1CCCC1
inactive: T-47D breast 52.1% | BT-549 breast 46.2% | MDA-MB-435 melanoma 38.2% | KM12 colon 13.8%
active: SW-620 colon 0.864% | MCF7 breast 3.93% | HCT-116 colon 4.23% | HCC-2998 colon -0.6%

C=C1C(=O)O[C@H]2[C@H]1CC/C(Cn1cc(Cn3ccc4ccccc43)nn1)=C\CC[C@@]1(C)O[C@@H]21
active: T-47D breast -17.9% | SW-620 colon -77.1% | MCF7 breast -73.9% | HCT-116 colon -89.5%
inactive: BT-549 breast 58.7% | MDA-MB-435 melanoma 19.9% | HCC-2998 colon 69% | KM12 colon 66.5%

Cc1nn(-c2ccccc2)c2nc(C)n(-c3ccc(Br)cc3)c(=O)c12
inactive: T-47D breast 23.4% | BT-549 breast 50.7% | SW-620 colon 22.6% | MCF7 breast 13.4% | HCT-116 colon 15.7% | HCC-2998 colon 32.6% | KM12 colon 43.1%
active: MDA-MB-435 melanoma -5.13%

ClC1=C2NC=NC2n2c(nnc2-c2ccc(Cl)cc2)N1 (stereo not drawn)
inactive: T-47D breast 90.8% | BT-549 breast 101% | MDA-MB-435 melanoma 99.9% | SW-620 colon 115% | MCF7 breast 85.6% | HCT-116 colon 98.5% | HCC-2998 colon 102% | KM12 colon 99.6%

COc1cccc2c1C(=O)c1c(O)c3c(c(O)c1C2=O)C[C@@](O)(/C(C)=N/NC(=O)c1ccc(Cl)cc1)C[C@@H]3OC1CC(N)C(O)C(C)O1 (stereo partly drawn)
active: T-47D breast -11.6% | BT-549 breast -45.3% | MDA-MB-435 melanoma -87.3% | SW-620 colon -36.6% | MCF7 breast -13.8% | HCT-116 colon 7.54% | HCC-2998 colon -45% | KM12 colon -26.2%

O=C1c2ccccc2-c2nccc3cc(Cl)nc1c23
inactive: BT-549 breast 58.5% | HCC-2998 colon 101% | KM12 colon 25.7%
active: T-47D breast -52.5% | MDA-MB-435 melanoma -73.7% | SW-620 colon -54% | MCF7 breast -59.5% | HCT-116 colon -91%

CC/C=C\C[C@H](O)C/C=C1/C(=O)C=C[C@@H]1C/C=C\CCCC(=O)NC(C)C
inactive: T-47D breast 11.4% | SW-620 colon 11.7% | MCF7 breast 14.4%
active: BT-549 breast 0.828% | MDA-MB-435 melanoma 5.43% | HCT-116 colon -54.3% | HCC-2998 colon -55.5% | KM12 colon -43.5%

CN1CCN(Cc2ccc(NC(=O)c3[nH]ncc3Nc3ncnc4[nH]ccc34)cc2)CC1
inactive: T-47D breast 21.7%
active: BT-549 breast -76.2% | MDA-MB-435 melanoma 8.18% | SW-620 colon 5.63% | MCF7 breast 9.25% | HCT-116 colon 2.81% | HCC-2998 colon -14.2% | KM12 colon 3.42%

CC1CN(C(C)C)C(=S)N(c2ccccc2)C1=O (stereo not drawn)
inactive: T-47D breast 166% | BT-549 breast 101% | MDA-MB-435 melanoma 96.3% | SW-620 colon 108% | MCF7 breast 96.7% | HCT-116 colon 89.4% | HCC-2998 colon 101% | KM12 colon 109%

CC[C@H](Nc1ncnc(N)c1C(N)=O)c1nc2cccc(NCc3ccc(C(=O)NO)cc3)c2c(=O)n1-c1ccccc1
inactive: T-47D breast 42.1% | BT-549 breast 88.6% | MDA-MB-435 melanoma 81.8% | SW-620 colon 66.8% | MCF7 breast 82.8% | HCT-116 colon 67% | HCC-2998 colon 86.1% | KM12 colon 89.6%

COC1C/C(=N\O)C2OC(c3ccccc3)OCC2O1 (stereo not drawn)
inactive: T-47D breast 103% | BT-549 breast 105% | MDA-MB-435 melanoma 102% | SW-620 colon 105% | MCF7 breast 102% | HCT-116 colon 97.9% | HCC-2998 colon 110% | KM12 colon 121%

COc1cc(NC(N)=NCC(C)(C)COc2ccc(C(F)(F)F)cc2)cnc1C#N
inactive: T-47D breast 30.3% | BT-549 breast 75.4% | MDA-MB-435 melanoma 61.1% | SW-620 colon 69.9% | MCF7 breast 32.5% | HCT-116 colon 37.7% | HCC-2998 colon 18.9% | KM12 colon 57.6%

CC(=O)OCC(=O)C1CCC=CC1OC(C)=O (stereo not drawn)
inactive: T-47D breast 87.8% | BT-549 breast 103% | MDA-MB-435 melanoma 98.3% | SW-620 colon 111% | MCF7 breast 105% | HCT-116 colon 100% | HCC-2998 colon 102% | KM12 colon 99.7%

NCCN1CCN(c2nccc(-c3ccc4ccccc4c3)n2)CC1
active: MDA-MB-435 melanoma -26.4% | SW-620 colon -37.9% | HCT-116 colon 3.52%
inactive: T-47D breast 43.1% | BT-549 breast 82.2% | MCF7 breast 51.2% | HCC-2998 colon 14% | KM12 colon 48.1%

CCCCNP1(NCCCC)=NP(NCCCC)(NCCCC)=NP(NCCCC)(NCCCC)=NP(NCCCC)(NCCCC)=N1
inactive: BT-549 breast 45.4%
active: T-47D breast -5.86% | MDA-MB-435 melanoma 6.7% | SW-620 colon 6.12% | MCF7 breast -7.14% | HCT-116 colon 0.711% | HCC-2998 colon -24.9% | KM12 colon -24.7%

O=C(CCCCN1CCOCC1)Nc1ccc(Cn2nnc3c2C(=O)c2nnn(Cc4ccc(NC(=O)CCCCN5CCOCC5)cc4)c2C3=O)cc1
active: T-47D breast -50.5% | BT-549 breast -94.7% | MDA-MB-435 melanoma -77% | SW-620 colon -50.1% | MCF7 breast -51.7% | HCT-116 colon -91% | HCC-2998 colon -62.3% | KM12 colon -36.2%

O=[N+]([O-])c1cccc(-c2nc3sccn3c2-c2ccnc(NCCCNS(=O)(=O)c3ccc(Br)cc3)n2)c1
active: T-47D breast 1.8%
inactive: BT-549 breast 38% | MDA-MB-435 melanoma 46.6% | SW-620 colon 98.1% | MCF7 breast 34% | HCT-116 colon 56.9% | HCC-2998 colon 102% | KM12 colon 40.5%

O=[N+]([O-])c1cccc(-c2nc3sccn3c2-c2ccnc(NCCCNS(=O)(=O)c3cccc(F)c3)n2)c1
inactive: SW-620 colon 22.9% | HCC-2998 colon 65.6%
active: T-47D breast -13.4% | BT-549 breast -16.8% | MDA-MB-435 melanoma -19.4% | MCF7 breast -18.9% | HCT-116 colon 7.77% | KM12 colon -10.6%

COc1ccc(-c2cn3c(-c4ccc(OC)cc4)cnc3c(Oc3ccc4c(C)cc(=O)oc4c3)n2)cc1
inactive: T-47D breast 45.3% | BT-549 breast 29.2% | MDA-MB-435 melanoma 37.2% | SW-620 colon 39% | MCF7 breast 44.2% | HCT-116 colon 33.9% | HCC-2998 colon 77.1% | KM12 colon 43%

CCCCN(CCCC)Cc1c(C)[nH]c2cc(OC)ccc2c1=O
inactive: T-47D breast 95.7% | BT-549 breast 108% | MDA-MB-435 melanoma 104% | SW-620 colon 101% | MCF7 breast 94.8% | HCT-116 colon 95.2% | HCC-2998 colon 94.6% | KM12 colon 104%
